In ChEMBL document CHEMBL1201862, “PubChem BioAssay data set” (2004):
Out of some 55,000 sequences screened, about 2,600 (4.7%) were called active. Cut-off read from the data, not from the text of the source: active = GI50 up to about 1.1 µM and inactive = higher. Not all results are given here. Potency and affinity values are given separately.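 Where inhibition never reached the appropriate level, the endpoint shown equals the highest concentration tested. Otherwise, values were interpolated linearly from a five-concentration, 48-hour dose response in 96-well plates. Abbreviation: GI50, concentration required for 50% inhibition of growth.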

System: OVCAR-4
Assay: NCI tumour cell line growth inhibition, 48 h

Substance	GI50 [µM]
[Bis(aminomethyl)tetramethylenesilane]dichloropaltinum(II), CHEMBL2146205	59.8
[Bis(aminomethyl)tetramethylenesilane]tetrachloropaltinum(IV), CHEMBL2146189	19
CISPLATIN, CHEMBL11359	1.49
[Bis(aminomethyl)pentamethylenesilane]dichloropaltinum(II), CHEMBL2146202	5.46
cis-Bis[[(trimethylsilyl)methyl]amino]tetrachloroplatinum(IV), CHEMBL2146191	5.53
[Bis(aminomethyl)pentamethylenesilane]tetrachloropaltinum(IV), CHEMBL2146204	18.6
[Bis(aminomethyl)dimethylsilane]tetrachloroplatinum(IV), CHEMBL2146190	18.8
[Bis(aminomethyl)dimethylsilane]dichloroplatinum (II), CHEMBL2146201	45.8
[Bis(aminomethyl)ethylmethylsilane]tetrachloroplatinum(IV), CHEMBL2146192	10
mu-(1,7-nanodiamine-N,N')bis-(cis-aminedichloroplatimum (II)), CHEMBL2146215	40.8
[Bis(aminomethyl)diethylsilane]tetrachloroplatinum(IV), CHEMBL2146203	14.7
